PubChem BioAssay (Tox21)
Results filed as inconclusive are left out. Active and inactive are the calls of the source. Unless noted, calls come from the whole dose curve; as a rule, active = well fitted curve in the direction sought with a large enough effect in the repeat runs; inconclusive = weak or mixed curves; inactive = no such curve, though single readings can be large; an effect the other way counts as inactive or inconclusive.

How the values were obtained:
[1] = target: Thyrotropin receptor (Homo sapiens) (UniProt P16473); assay: qHTS assay to identify small molecule agonists of the thyroid stimulating hormone receptor (TSHR) signaling pathway (AID 1224843; calls by dose curve; note: nearly all actives have a fitted effect of over 45% in size; note: potency is the fitted concentration of half-maximal effect)
Thyrotropin receptor (Homo sapiens), sequence (P16473 whole entry, looked up): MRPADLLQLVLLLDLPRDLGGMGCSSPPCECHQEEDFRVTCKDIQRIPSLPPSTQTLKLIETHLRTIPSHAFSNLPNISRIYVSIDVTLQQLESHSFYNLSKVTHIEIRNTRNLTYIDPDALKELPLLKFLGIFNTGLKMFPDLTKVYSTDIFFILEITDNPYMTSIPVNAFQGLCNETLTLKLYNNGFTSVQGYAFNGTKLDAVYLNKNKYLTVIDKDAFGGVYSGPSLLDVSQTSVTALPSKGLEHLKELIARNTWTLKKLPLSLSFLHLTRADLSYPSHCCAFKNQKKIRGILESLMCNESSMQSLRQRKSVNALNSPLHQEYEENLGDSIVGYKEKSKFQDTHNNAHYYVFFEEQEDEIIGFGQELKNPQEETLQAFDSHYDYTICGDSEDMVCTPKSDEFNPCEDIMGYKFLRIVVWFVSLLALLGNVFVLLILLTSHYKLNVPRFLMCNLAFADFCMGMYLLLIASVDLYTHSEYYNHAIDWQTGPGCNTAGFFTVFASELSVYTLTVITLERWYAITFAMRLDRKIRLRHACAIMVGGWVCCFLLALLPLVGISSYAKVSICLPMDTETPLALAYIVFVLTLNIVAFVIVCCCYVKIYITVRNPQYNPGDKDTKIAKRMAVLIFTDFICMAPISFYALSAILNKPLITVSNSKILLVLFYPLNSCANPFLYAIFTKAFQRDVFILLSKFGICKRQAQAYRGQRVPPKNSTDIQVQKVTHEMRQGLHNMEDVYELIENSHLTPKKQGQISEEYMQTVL
In short: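 Using 15 concentrations per compound in triplicate, cAMP production was monitored in TSHR-HEK293 cells after 30 min compound incubation at RT; HTRF reagents followed, with fluorescence intensity recorded after 1 h.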

[2] = qHTS assay to identify small molecule agonists of the hypoxia (HIF-1) signaling pathway - cell viability counter screen (AID 1224844; calls by dose curve; note: nearly all actives have a fitted effect of over 50% in size)
In short: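 CellTiter-Glo luminescence read-out, 30 min RT, taken in the same wells as the beta-lactamase HRE reporter assay; HRE-bla ME-180 cells, 0.5% dialyzed FBS, 17 hr compound treatment at 37C, 5% CO2.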

[3] = qHTS assay to identify small molecule agonists of H2AX (AID 1224845; active = well fitted activation curve with a large enough effect in the signal ratio in the repeat runs, not every such curve was filed as active; the % refers to the signal ratio)
In short: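 Wild-type CHO-K1 cells plated overnight, then exposed 3 hr at 37C to compounds at 15 concentrations (0.76% DMSO). Lysed, then HTRF anti-pH2AX(S139)-cryptate/anti-H2AX-d2 detection after 24 hr at room temperature; emissions 665 and 620 nm.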

[4] = qHTS assay to identify small molecule agonists of the hypoxia (HIF-1) signaling pathway (AID 1224846; active = well fitted activation curve with a large enough effect in the signal ratio in the repeat runs, not every such curve was filed as active; the % refers to the signal ratio)
In short: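 Beta-lactamase FRET read-out (CCF4-AM substrate) from ME-180 cells carrying an HRE-driven bla reporter, after 17 hrs compound exposure at 37C/5% CO2. Cells were seeded at 2,000 per well in 0.5% dialyzed FBS medium and preincubated 5 hrs.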

[5] = qHTS assay to identify small molecule agonists of H2AX - cell viability counter screen (AID 1224847; calls by dose curve; note: top concentration of the series differs between compounds; nearly all actives have a fitted effect of over 30% in size)
In short: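 For this counter screen, overnight-attached CHO-K1 cells received test compounds (15 concentrations, 0.76% DMSO final); 3 hr later at 37C, CellTiter-Glo reagent was added and luminescence recorded after 30 min at room temperature.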

[6] = qHTS RealTime-Glo MT Cell Viability Assay in HepG2 cells - 24 hour (AID 1224867); note: nearly all actives have a fitted effect of over 50% in size
In short: (§1)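 HepG2 suspension premixed with RealTime-Glo reagents is plated at 600 cells per well and left 5 h at 37 C/5% CO2. Compounds in DMSO then go in, and bioluminescence reflecting viable cell number is recorded over 40 h.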

[7] = qHTS RealTime-Glo MT Cell Viability Assay in HEK293 cells - 32 hour (AID 1224868); note: top concentration of the series differs between compounds; nearly all actives have a fitted effect of over 50% in size
In short: (§2)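 Reads taken at 0, 8, 16, 24, 32 and 40 h from the same wells. HEK293 cells (600/well) carried RealTime-Glo reagents from seeding, with compound added after a 5 h settle at 37 C.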

[8] = A CellTox Green Cytotoxicity Assay to monitor cytotoxicity in HEK293 cells - 0 hour (AID 1224869); note: nearly all actives have a fitted effect of over 50% in size
In short: (§3)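 Read-out: fluorescence of a cell-impermeant cyanine dye staining DNA of dead cells, proportional to cytotoxicity. HEK293, 600 cells/well with reagent, compound (23 nL DMSO) added after 5 h; reads at 0, 8, 16, 24, 32, 40 h.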

[9] = qHTS RealTime-Glo MT Cell Viability Assay in HepG2 cells - 40 hour (AID 1224870); note: nearly all actives have a fitted effect of over 50% in size
In short: (§4)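 HepG2 cells mixed with RealTime-Glo MT reagents (NanoLuc plus cell-permeant prosubstrate) were seeded at 600 cells/well, incubated 5 h at 37 C/5% CO2, then pinned with compounds in DMSO; nonlytic luminescence tracked viability during 40 h treatment.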

[10] = A CellTox Green Cytotoxicity Assay to monitor cytotoxicity in HEK293 cells - 40 hour (AID 1224871); note: nearly all actives have a fitted effect of over 45% in size
In short: as §3

[11] = qHTS RealTime-Glo MT Cell Viability Assay in HEK293 cells - 16 hour (AID 1224872)
In short: as §2

[12] = qHTS RealTime-Glo MT Cell Viability Assay in HepG2 cells - 8 hour (AID 1224873); note: nearly all actives have a fitted effect of over 55% in size
In short: as §4

[13] = qHTS RealTime-Glo MT Cell Viability Assay in HEK293 cells - 40 hour (AID 1224874); settings: RealTime-Glo luminescence, hits give low values; note: nearly all actives have a fitted effect of over 50% in size
In short: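 Luminescence readout at each listed time point; HEK293, 600 cells/well, RealTime-Glo MT reagent added with cells; compounds pinned (23 nL in DMSO) after 5 h at 37 C; continuous culture at 37 C.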

[14] = A CellTox Green Cytotoxicity Assay to monitor cytotoxicity in HEK293 cells - 24 hour (AID 1224875); note: nearly all actives have a fitted effect of over 45% in size
In short: as §3

[15] = A CellTox Green Cytotoxicity Assay to monitor cytotoxicity in HepG2 cells - 16 hour (AID 1224876); note: nearly all actives have a fitted effect of over 45% in size
In short: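 HepG2, 600 cells/well premixed w/ CellTox Green; 5 h settle, 37 C/5% CO2; pintool cpd add (DMSO); 37 C, 40 h; fluorescence read at 0, 8, 16, 24, 32, 40 h.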

[16] = qHTS RealTime-Glo MT Cell Viability Assay in HepG2 cells - 32 hour (AID 1224877); note: nearly all actives have a fitted effect of over 55% in size
In short: as §1

[17] = qHTS assay to identify small molecule agonists of the estrogen related receptor signaling pathway with the pleiotropic PPARgamma coactivator (PGC) from Tox21 10K library (AID 1224842); note: nearly all actives have a fitted effect of over 15% in size
In short: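 PGC/ERR reporter cells (NTP line) were seeded 2,000 per well, rested 6 h at 37 C/5% CO2, then pin-dosed with compounds in DMSO for 18 h at 37 C; luciferase read by One-Glo luminescence after 30 min at room temperature.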

[18] = qHTS assay to identify small molecule antagonists of the estrogen related receptor (ERR) signaling pathway from Tox21 library (AID 1224848); note: nearly all actives have a fitted effect of over 50% in size
In short: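 Tox21 10K compounds in DMSO tested for ERR pathway antagonism in NTP's ERR cell line; 18 h, 37 C exposure; ONE-Glo luminescence.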

[19] = qHTS assay to identify small molecule agonists of the estrogen related receptor (ERR) signaling pathway from Tox21 library (AID 1224849; calls by dose curve; note: nearly all actives have a fitted effect of over 15% in size); settings: ERR reporter cell line, ONE-Glo luciferase, 18 h; at 92.4 µM (top of the series) unless noted
In short: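 Luminescence readout (ONE-Glo, 30 min RT) after 18 h compound exposure at 37 C of NTP-supplied ERR reporter cells; cells were plated 6 h before compound addition by pin tool.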
% is set by controls: 0 for no effect and ±100 for the full control effect.

O=C(O)Cc1ccccc1Oc1ccc(Cl)cc1Cl
inactive: Potency [1] | outcome [2] | outcome [3] | outcome [4] | outcome [5] | outcome [6] | outcome [7] | outcome [8] | outcome [9] | Potency [10] | outcome [11] | outcome [12] | max response [13] 4.29% | Potency [14] | Potency [15] | outcome [16]

Cc1nc2ccc(Cl)cc2[nH]1
inactive: Potency [1] | outcome [2] | outcome [3] | outcome [4] | outcome [5] | outcome [6] | outcome [7] | outcome [8] | outcome [9] | Potency [10] | outcome [11] | outcome [12] | Potency [14] | Potency [15] | outcome [16]

COC(=O)C(c1ccccc1Cl)N1CCc2sccc2C1 (stereo unspecified)
inactive: Potency [17] | outcome [2] | outcome [4] | outcome [5] | outcome [18] | activity change, positive = activation [19] -2.43% [at 42.5 µM] | outcome [6] | outcome [7] | outcome [8] | outcome [9] | Potency [10] | outcome [11] | outcome [12] | max response [13] -3.35% | Potency [15] | outcome [16]
active: Potency [1] 16.8 µM

CN(C)CCc1c[nH]c2ccc(CS(=O)(=O)N3CCCC3)cc12
inactive: Potency [1] | outcome [2] | outcome [3] | outcome [4] | outcome [5] | outcome [6] | outcome [7] | outcome [8] | outcome [9] | Potency [10] | outcome [11] | outcome [12] | max response [13] 7.03% | Potency [14] | Potency [15] | outcome [16]

CCCC[O][Al]([O]CCCC)[O]CCCC
inactive: Potency [1] | outcome [2] | outcome [3] | outcome [4] | outcome [5] | outcome [6] | outcome [7] | outcome [8] | outcome [9] | Potency [10] | outcome [11] | outcome [12] | max response [13] 2.78% | Potency [14] | Potency [15] | outcome [16]

OCCC(F)(F)C(F)(F)C(F)(F)C(F)(F)C(F)(F)C(F)(F)F
inactive: Potency [1] | outcome [2] | outcome [3] | outcome [4] | outcome [5] | outcome [6] | outcome [7] | outcome [8] | outcome [9] | Potency [10] | outcome [11] | outcome [12] | max response [13] -4.06% | Potency [14] | Potency [15] | outcome [16]

CN(C)c1ccncc1
inactive: Potency [1] | outcome [2] | outcome [3] | outcome [4] | outcome [5] | outcome [18] | activity change, positive = activation [19] -2.4% | outcome [6] | outcome [7] | outcome [8] | outcome [9] | Potency [10] | outcome [11] | outcome [12] | max response [13] -16.5% | Potency [14] | Potency [15] | outcome [16]

c1cc2ccc3ccc4ccc5cccc6c(c1)c2c3c4c56
inactive: activation [1] 11.3% [at 3.27 µM] | activity change, negative = cytotoxicity [2] -14.1% [at 2.72 µM] | activation (H2AX phosphorylation) [3] -2.49% [at 5.45 µM] | activation [4] 6.16% [at 2.67 µM] | activity change, negative = cytotoxicity [5] 0.956% [at 5.43 µM] | activity change, negative = cytotoxicity [6] -0.157% [at 2.72 µM] | activity change, negative = cytotoxic [7] 0.861% [at 2.72 µM] | cytotoxicity [8] -4.63% [at 2.72 µM] | activity change, negative = cytotoxic [9] -2.6% [at 2.72 µM] | cytotoxicity increase [10] -13.8% [at 2.72 µM] | activity change, negative = cytotoxicity [11] -0.658% [at 2.72 µM] | viability change, negative = cytotoxic [12] 0.803% [at 2.72 µM] | cytotoxicity increase [15] -15.3% [at 2.72 µM] | activity change, negative = cytotoxic [16] -3.43% [at 2.72 µM]

CC12CCCC=C1C(=O)OC2=O (stereo unspecified)
inactive: Potency [1] | outcome [2] | outcome [3] | outcome [4] | outcome [5] | outcome [6] | outcome [7] | outcome [8] | outcome [9] | Potency [10] | outcome [11] | outcome [12] | max response [13] 7.32% | Potency [14] | Potency [15] | outcome [16]

CCCCCCCCCCCCCCCC(=O)OC
inactive: activation [1] -0.158% [at 19 µM] | activity change, negative = cytotoxicity [2] 9.89% [at 15.8 µM] | activation (H2AX phosphorylation) [3] 4.71% [at 31.6 µM] | activation [4] 0.217% [at 15.8 µM] | activity change, negative = cytotoxicity [5] -4.52% [at 31.6 µM] | activity change, negative = cytotoxicity [6] -0.801% [at 15.8 µM] | activity change, negative = cytotoxic [7] -0.272% [at 15.8 µM] | cytotoxicity [8] -0.154% [at 15.8 µM] | activity change, negative = cytotoxic [9] 16.9% [at 15.8 µM] | cytotoxicity increase [10] -6.02% [at 15.8 µM] | activity change, negative = cytotoxicity [11] -4.38% [at 15.8 µM] | viability change, negative = cytotoxic [12] -11% [at 15.8 µM] | cytotoxicity increase [15] -17.1% [at 15.8 µM] | activity change, negative = cytotoxic [16] 6.89% [at 15.8 µM]

CN1CCN(C(=O)C2CCCCC2)CC1
inactive: Potency [1] | outcome [2] | outcome [3] | outcome [4] | outcome [5] | outcome [6] | outcome [7] | outcome [8] | outcome [9] | Potency [10] | outcome [11] | outcome [12] | max response [13] 0.482% | Potency [14] | Potency [15] | outcome [16]

Cc1cc(=O)oc2cc(O[C@@H]3SC[C@@H](O)[C@H](O)[C@H]3O)ccc12
inactive: Potency [1] | outcome [2] | outcome [3] | outcome [4] | outcome [5] | outcome [6] | outcome [7] | outcome [8] | outcome [9] | Potency [10] | outcome [11] | outcome [12] | Potency [14] | Potency [15] | outcome [16]

CCOC(=O)[C@H](CCc1ccccc1)N[C@H]1CS[C@H](c2cccs2)CN(CC(=O)O)C1=O
inactive: Potency [1] | outcome [2] | outcome [3] | outcome [4] | outcome [5] | outcome [6] | outcome [7] | outcome [8] | outcome [9] | Potency [10] | outcome [11] | outcome [12] | max response [13] 0.833% | Potency [14] | Potency [15] | outcome [16]

Cc1cc(C)c(N)c(Cl)c1
inactive: Potency [1] | outcome [2] | outcome [3] | outcome [4] | outcome [5] | outcome [6] | outcome [7] | outcome [8] | outcome [9] | Potency [10] | outcome [11] | outcome [12] | max response [13] 2.65% | Potency [15] | outcome [16]

COC(=O)c1cc(Cl)c(NC(C)=O)cc1OC
inactive: Potency [1] | outcome [2] | outcome [3] | outcome [4] | outcome [5] | outcome [6] | outcome [7] | outcome [8] | outcome [9] | Potency [10] | outcome [11] | outcome [12] | max response [13] 0.647% | Potency [14] | Potency [15] | outcome [16]
